Compound activity as filed in PubChem.
PTAP-TSG101 blk: blocks PTAP binding to human TSG101, validation | Fluorescence polarization, FITC-PTAP peptide/Tsg101, 20 min | Potency, µM (doses to about 115 µM), actives largely listed as inhibitors | 44,000 tested, under 10 active; note: potency is the fitted concentration of half-maximal effect; 0% is about no effect
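Compounds pinned into 10 uM Tsg101 binding domain, then 50 nM FITC-PTAP peptide added in pH 7.5 HEPES buffer; FP read after 20 min, room temperature. Total S+P intensity flags fluorescent compounds; active cut-off <25 µM, efficacy <60%.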
FH mod: Identification of activators of human fumarate hydratase by quantitative high-throughput screening. 54,000 tested, 0.22% active. Potency, µM (titrated, usually from 79.9 µM), without a hit: at the top dose activity change, negative = inhibition, most hits filed as inhibitors. AID 1347055, 2019. FH coupled MDH/diaphorase resazurin fluorescence, 15 min. Fumarate hydratase, mitochondrial (Homo sapiens), P07954; note: potency is the fitted concentration of half-maximal effect; % is set by controls: 0 for no effect and ±100 for the full control effect; the screen sought activators but most active calls are inhibition curves; nearly all actives have a fitted effect of over 45% in size
GALK inh: inhibits human galactokinase | recombinant GALK, Kinase-Glo ATP luminescence, 1 h | 44,000 tested, under 10 active | Potency, µM (top dose mostly 57.5 µM), for the others: top-dose activity, negative = inhibition, usual class: inhibitors | AID 1347072 | P51570;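 note: plate controls were full GALK reaction for no effect and reaction lacking GALK for full effect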
Target sequence (P51570 whole entry, looked up): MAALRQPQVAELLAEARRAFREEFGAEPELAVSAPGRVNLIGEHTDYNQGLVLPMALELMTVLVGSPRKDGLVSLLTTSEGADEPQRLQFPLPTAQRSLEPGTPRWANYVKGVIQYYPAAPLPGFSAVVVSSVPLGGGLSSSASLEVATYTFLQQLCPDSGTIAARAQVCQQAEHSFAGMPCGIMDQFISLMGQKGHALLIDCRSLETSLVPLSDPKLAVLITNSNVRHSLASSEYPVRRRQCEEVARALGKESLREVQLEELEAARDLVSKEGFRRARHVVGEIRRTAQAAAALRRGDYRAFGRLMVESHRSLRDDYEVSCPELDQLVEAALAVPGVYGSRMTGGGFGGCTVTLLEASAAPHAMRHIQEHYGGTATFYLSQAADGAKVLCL
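Luminescent ATP-depletion readout (Kinase-Glo Plus) after 1 h room-temperature incubation of human GALK (5 nM) with galactose 100 µM and ATP 35 µM, pH 8.0 HEPES/Mg2+ buffer; compounds tested in qHTS format.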
B2AR arrestin ag: ADRB2 beta-arrestin recruitment | P07550 | HTLA Tango cells, beta-arrestin recruitment, luciferase luminescence, 18 h | Potency, µM (top dose mostly 46.1 µM), usual class: activators | 44,000 tested, under 10 active | AID 1347077;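 note: potency is the fitted concentration of half-maximal effect; 0% = DMSO and full agonism = EC100 isoproterenol or metaproterenol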
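First, Tango cells carrying beta2-AR and beta-arrestin fusions received compound up to 46 microM. After 18 hr at 37 degrees C, luciferase substrate was added for 15 minutes, then luminescence gave %Activity for curve fitting.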
NTMT1 inhibitor: blocks human N-terminal methyltransferase 1 activity; Q9BV86; NTMT1 MTase-Glo SAH luminescence, purified enzyme; Potency, µM (series often up to 114 µM), inactives show at the top dose activity change, negative = inhibition, most hits filed as inhibitors; 59,000 tested, 2.5% active; AID 1645870;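 note: potency is the fitted concentration of half-maximal effect; plate controls were DMSO vehicle for no effect and no enzyme for full effect; nearly all actives have a fitted effect of over 65% in size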
Target sequence (Q9BV86 whole entry, looked up): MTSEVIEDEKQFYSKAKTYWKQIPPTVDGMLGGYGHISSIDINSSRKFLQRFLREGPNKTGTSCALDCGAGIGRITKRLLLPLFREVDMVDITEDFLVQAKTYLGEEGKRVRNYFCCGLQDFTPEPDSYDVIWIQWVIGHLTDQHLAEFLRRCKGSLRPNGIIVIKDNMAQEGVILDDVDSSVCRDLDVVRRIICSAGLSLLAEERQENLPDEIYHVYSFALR
DRV1 agonist: activates human resolvin D1 receptor GPR32; O75388; CHO-K1 GPR32 beta-arrestin PathHunter luminescence, 90 min; zero percent set by DMSO-only wells; activation, % at 76.9 µM; 48,000 tested, 2.5% active;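 active = activation of at least 60% and not above a set upper limit, about 1 call in 100 departs from these limits; inconclusive = activation of 40% to 60%, or above that upper limit; inactive = activation under 40%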; note: 0% is about no effect
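CHO-K1 cells stably expressing ProLink-tagged GPR32 and Enzyme Activator-tagged beta-arrestin were seeded at 2,500 cells/well overnight, exposed to compounds for 90 min at 37 °C, then read by beta-Gal complementation chemiluminescence after 1 h detection reagent.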
* hit, by the source's call; i = inactive; ? = inconclusive; . = not tested or not shown; ! = not confirmed by another sample; [ ] = dose if it differs, or a comment. A selection: hits, their analogues and other compounds. The true share with any hit is near 3.7%. Unless noted, calls come from the whole dose curve; as a rule, active = well fitted curve in the direction sought with a large enough effect; inconclusive = small, poorly fitted or top-dose-only effect, or another doubt; inactive = no such curve, though single readings can be large; an effect the other way counts as inactive or inconclusive.

SMILES | PTAP-TSG101 blk | FH mod | GALK inh | B2AR arrestin ag | NTMT1 inhibitor | DRV1 agonist
C=C1C(=O)O[C@H]2C[C@H](C)C(/C=C/C(C)=O)=CC[C@H]12 | . | . | . | . | -13% | .
COc1cccc(C(=O)Nc2nc(-c3nnn(-c4cc(C)ccc4C)c3C)ns2)c1 | i | -7% | 3% | i | 14% | 31
Cc1ccc(-c2ccc(=O)n(CC(=O)NCCc3ccccn3)n2)cc1 | . | . | . | . | 11% | .
CCCCCCCCCCC(O)C1C=CC2C(=O)N(c3ccccc3)C(=O)C2N1Nc1ccc([N+](=O)[O-])cc1 (centres undefined) | . | ? | . | . | 21% | .
COc1ccc(NC(=O)c2c(C)oc3ccc(O)c(CN4CCC(C)CC4)c23)cc1Cl | i | . | -8% | i | . | 83*
CSc1ncc(C(=O)Nc2ccc(F)cc2F)c(-c2ccccc2)n1 | i | 0% | 1% | i | 9% | 44
COc1cc(NC(=O)c2ccc(C)cc2)ccc1NC(=O)c1cc2ccccc2o1 | i | 5% | 0% | i | -3% | -3
CSc1ncc(C(=O)N2CCN(c3ccc(Cl)cc3)CC2)c(C)n1 | i | -16% | -2% | i | -12% | -5
Cc1ccc(C)c(SC2=NS(=O)(=O)c3cc(C(=O)NCc4ccccc4)ccc32)c1 | . | . | . | . | 2% | .
Cc1ccccc1OCC(=O)Nc1ccc2nc(SCC(N)=O)sc2c1 | i | -4% | 0% | i | -23% | ?
O=C(CSc1nnc(-c2ccccc2Br)n1-c1ccccc1)c1ccc(F)cc1 | i | -16% | -1% | i | -18% | 60*
COc1ccc2c(c1)c(C1=C(c3c[nH]c4ccccc34)C(=O)NC1=O)cn2CCCN(C)C | . | -7%[53.3 µM] | . | . | 14µM* | .
Cc1ccc(CN2C(=O)SC(Nc3ccc(Cl)cc3)C2=O)cc1 (centres undefined) | i | 6% | 5% | i | 4% | 61*
Cc1ccc(-n2ncc3c(Nc4ccc(Oc5ccccc5)cc4)ncnc32)cc1 | i | ? | 2% | i | 10% | 19
Cc1ccc(C)c(N2CCN(C(=O)c3ccc(NC(=O)c4nsc5ccccc45)cc3)CC2)c1 | i | -29% | -2% | i | -15% | -18
O=C(Nc1nc(-c2ccc(Br)cc2)ns1)c1ccccc1F | i | 0% | -6% | i | 2% | 60*
COc1cccc(C(=O)Nc2cccc(-c3nc4ncccn4c3C)c2)c1 | i | -13% | 1% | i | -6% | 61*
CNCCC(Oc1ccc(C(F)(F)F)cc1)c1ccccc1 (centres undefined) | . | -9%[53.3 µM] | . | . | -31%[57.5 µM] | 104*!
CCCCn1c(NCc2cc(Cl)ccc2O)nc2ccccc21 | i | -24% | -3% | i | 21% | 102*
O=C(O)/C(S)=C/c1ccc(I)cc1 | . | . | . | . | 79µM* | .
Cc1ccc(OCCn2c(CCNC(=O)Cc3cccc(F)c3)nc3ccccc32)cc1 | . | . | . | . | 6% | .
O=S(=O)(c1ccc2c(c1)OCCO2)N1CCN(S(=O)(=O)c2ccc(Br)cc2F)CC1 | . | . | . | . | 2% | .
COc1cc(OC)c(NC(=O)Nc2cccc(OCc3cc(=O)n4ccccc4n3)c2)cc1Cl | i | -13% | 3% | i | 79µM* | -9
COc1ccc(OC)c(-n2cnc3cc(C(=O)NC4CCCC4)ccc32)c1 | i | 13% | -2% | i | 4% | 0
NC(=O)CSc1nc2ccc(NC(=O)COc3ccccc3Cl)cc2s1 | i | -3% | -1% | i | ? | 90*
SMILES | PTAP-TSG101 blk | FH mod | GALK inh | B2AR arrestin ag | NTMT1 inhibitor | DRV1 agonist
CC(C)(CC(=O)OCC(=O)Nc1ccc(F)c(Cl)c1)CC1=NS(=O)(=O)c2ccccc2N1 | i | -9% | 2% | i | -20% | 115*
COc1cccc(CNC(=O)c2ccc(-c3nc(CS(=O)(=O)c4ccccc4)c(C)o3)cc2)c1 | i | -13% | 1% | i | 2% | -8
O=C(Nc1ccc2nc(SCC(=O)N3CCCC3)sc2c1)c1cccc(F)c1 | i | -27% | 3% | i | 89µM* | -6
CCc1cc2c(c(OCC(F)(F)F)c(C(=O)NC3CCN(C(=O)CO)CC3)n2C)c(=O)n1CC(=O)c1ccccc1 | . | . | . | . | 6% | .
CCOC(=O)N1CCc2c(sc(NCc3cccs3)c2C(=O)Nc2ccc(OC)cc2OC)C1 | i | -33% | 2% | i | 11% | 1
CC(=O)c1ccc(N2CCN(S(=O)(=O)c3ccc(-c4coc(C)n4)cc3)CC2)cc1 | i | 3% | -7% | i | -21% | 63*
CCCCNC(=O)Nc1ccc2c(c1)N(C)C(=O)c1ccccc1S2 | i | -25% | 3% | i | 89µM* | -9
CC(=O)Nc1ccc(S(=O)(=O)NCC2CCC(C(=O)NCc3ccccc3Cl)CC2)cc1 (centres undefined) | i | 1% | 3% | i | 17% | -4
Cc1ccc(Cl)cc1-n1ncc2c(N3CCN(Cc4ccccc4)CC3)ncnc21 | i | ? | 0% | i | -3% | 85*
O=C1CCCC2=C1C(c1[nH]ncc1Cl)N=C(Nc1nc3ccc(Cl)cc3o1)N2 (centres undefined) | . | . | . | . | -12%[57.5 µM] | .
COc1cc(CN2CCc3nc(Nc4ccc5c(c4)OCCO5)ncc3C2)cc(OC)c1OC | i | 0% | 2% | i | 7% | 97*
CC(C)(C)c1ccc(-c2nc(SCCCOc3ccccc3)n3[nH]c(=O)cc3n2)cc1 | i | ? | -3% | i | ? | -20
CCN(c1ccccc1)c1nnc(NC(=O)Nc2cccc(C(F)(F)F)c2)s1 | i | 4% | -1% | i | 8% | 5
Cc1cccc(NC(=O)CSc2nc3ccc(NC(=O)c4cccs4)cc3s2)c1 | i | -1% | 1% | i | -8% | 64*
Cc1cccc(NC(=O)c2c(NC(=O)c3ccccc3)sc3c2CCC3)c1 | i | -17% | -19% | i | 2% | 9
COCCCNc1nc(NCc2ccccc2OC)c2cnn(C)c2n1 | i | -2% | -2% | i | ? | 75*
COc1ccc(Cn2c(C(=O)O)c(CNCc3ccc(C)o3)c3ccc(OC)cc32)cc1 | i | -15% | 1% | i | -1% | 75*
COc1ccc(-c2nc(SCC(=O)Nc3ccc4c(c3)OCCO4)c(-c3ccccc3)[nH]2)cc1 | i | ? | 4% | i | -2% | -12
COCCOc1ccc2c(c1)ncn2-c1ccc2cccc(N3CCC(N)CC3)c2n1 | . | -1% | . | . | 35µM*! | .
CC(C)(C)NCC(O)c1ccc(O)c(CO)c1 (centres undefined) | . | -17%[53.3 µM] | . | . | -8% | -9
